Here are results for 6 molecules from PubChem BioAssay (EPA / NIEHS).

Assay [1] in a line: ATG_M_06_XSP2: Attagene TRANS-FACTORIAL Multi-Species (XSP2) HepG2 Assay for M06 Transcription Factor (Internal Marker) (AID 2283811).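 Further: internal background marker reporter mRNA measured by RT-PCR and capillary electrophoresis; hits are increases in signal above the DMSO baseline.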 A digest of the protocol:
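Internal-marker reporter transcript, quantified by RT-PCR, 6-FAM labelling, HpaI digestion and capillary electrophoresis, 24 hours after dosing transfected HepG2 cells with 3 nM 6-alpha-fluorotestosterone and 1.5 nM norgestrel present; DMSO baseline.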

For assay [2], the system named is turtle Estrogen Receptor (ERa), gene 101933533. In words: ATG_trERa_XSP2: Attagene TRANS-FACTORIAL Multi-Species (XSP2) HepG2 Assay for turtle Estrogen Receptor (ERa) (AID 2283812).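 Further: actives raise reporter signal above DMSO so AC50 reflects agonist activity.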 In short, it runs like this: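 Readout is reporter mRNA quantified by RT-PCR with capillary electrophoresis after 24 h compound exposure, increase relative to DMSO. Uses transiently transfected human HepG2 liver cells carrying a chimeric turtle ERa-Gal4 receptor driving GAL4-UAS reporters.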

For assay [3], the system named is zebrafish Peroxisome Proliferator-activated Receptor gamma (PPARg), gene 557037. The assay can be described thus: ATG_zfPPARg_XSP1: Attagene TRANS-FACTORIAL Multi-Species (XSP1) HepG2 Assay for zebrafish Peroxisome Proliferator-activated Receptor gamma (PPARg) (AID 2283801). In short, it runs like this: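 Trans-activation readout of chimeric zebrafish PPARg–GAL4 in transiently transfected human HepG2 cells, 24 h chemical exposure (medium includes 3 nM 6-alpha-fluorotestosterone). Reporter transcripts measured by RT-PCR and capillary electrophoresis, fitted as gain over DMSO.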

Assay [4] deals with mouse Peroxisome Proliferator-activated Receptor gamma (PPARg), Pparg (gene 19016) (UniProt P37238). The assay can be described thus: ATG_mPPARg_XSP1: Attagene TRANS-FACTORIAL Multi-Species (XSP1) HepG2 Assay for mouse Peroxisome Proliferator-activated Receptor gamma (PPARg) (AID 2283802). A digest of the protocol:
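Readout is reporter mRNA induction, measured by RT-PCR with 6-FAM labelling, HpaI digestion and capillary electrophoresis, 24 h post-dose relative to DMSO. Transient multi-reporter transfection of human HepG2 with mouse PPARg–GAL4 fusion; 3 nM 6-alpha-fluorotestosterone included.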

Assay [5] has as its target Nuclear receptor subfamily 1 group I member 2 (Mus musculus) (UniProt O54915). The assay can be described thus: ATG_mPXR_XSP1: Attagene TRANS-FACTORIAL Multi-Species (XSP1) HepG2 Assay for mouse Pregnane X Receptor (PXR) (AID 2283803). In short, it runs like this: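 Transiently transfected HepG2 cells expressing a receptor-Gal4 chimera drive a GAL4-UAS reporter; 3 nM 6-alpha-fluorotestosterone included. Reporter mRNA read 24 h post-dose by RT-PCR and capillary electrophoresis; gain of signal relative to DMSO.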

In assay [6] the test system is turtle Thyroid Hormone Receptor, alpha (TRa), gene 101949057. In words: ATG_trTRa_XSP1: Attagene TRANS-FACTORIAL Multi-Species (XSP1) HepG2 Assay for turtle Thyroid Hormone Receptor, alpha (TRa) (AID 2283806). A digest of the protocol: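 After 24 h chemical exposure, reporter transcripts were measured by RT-PCR with fluorescent primer extension, HpaI digestion and capillary electrophoresis. Cells were transiently transfected HepG2 expressing exogenous NR-Gal4 chimeras; medium contained 3 nM 6-alpha-fluorotestosterone; fitted upward relative to DMSO.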

Assay [7] deals with zebrafish Thyroid Hormone Receptor alpha (TRa), thraa (gene 30670) (UniProt Q98867). The assay can be described thus: ATG_zfTRa_XSP1: Attagene TRANS-FACTORIAL Multi-Species (XSP1) HepG2 Assay for zebrafish Thyroid Hormone Receptor alpha (TRa) (AID 2283807). In short, it runs like this:
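Reporter transcripts driven by a chimeric zebrafish TRa–Gal4 protein were measured by RT-PCR with fluorescent labelling and capillary electrophoresis. These came from transiently transfected HepG2 cells after 24 h chemical exposure, with 3 nM 6-alpha-fluorotestosterone added; baseline was DMSO.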

Assay [8] has as its target human Thyroid hormone Receptor beta (TRb), THRB (gene 7068) (UniProt P10828). The assay can be described thus: ATG_hTRb_XSP1: Attagene TRANS-FACTORIAL Multi-Species (XSP1) HepG2 Assay for human Thyroid hormone Receptor beta (TRb) (AID 2283808). In short, it runs like this: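 Readout is reporter mRNA induction measured by RT-PCR, fluorescent labelling and capillary electrophoresis, fitted upward relative to DMSO. Transiently transfected human HepG2 cells expressing NR-Gal4 chimeras were dosed for 24 h, medium containing 3 nM 6-alpha-fluorotestosterone.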

Assay [9] deals with zebrafish Thyroid Hormone Receptor beta (TRb), thrb (gene 30607) (UniProt Q9PVE4). The assay can be described thus: ATG_zfTRb_XSP1: Attagene TRANS-FACTORIAL Multi-Species (XSP1) HepG2 Assay for zebrafish Thyroid Hormone Receptor beta (TRb) (AID 2283809). A digest of the protocol: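 HepG2 cells transiently transfected with multiplexed GAL4-UAS reporter units expressing chimeric zebrafish TRb–Gal4. Dosed 24 h with 3 nM 6-alpha-fluorotestosterone present; reporter mRNA measured by RT-PCR, HpaI digestion and capillary electrophoresis; gain of signal versus DMSO.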
Sequence of zebrafish Thyroid Hormone Receptor beta (TRb), thrb (gene 30607) (Q9PVE4 whole entry, looked up, the tested form may be a part): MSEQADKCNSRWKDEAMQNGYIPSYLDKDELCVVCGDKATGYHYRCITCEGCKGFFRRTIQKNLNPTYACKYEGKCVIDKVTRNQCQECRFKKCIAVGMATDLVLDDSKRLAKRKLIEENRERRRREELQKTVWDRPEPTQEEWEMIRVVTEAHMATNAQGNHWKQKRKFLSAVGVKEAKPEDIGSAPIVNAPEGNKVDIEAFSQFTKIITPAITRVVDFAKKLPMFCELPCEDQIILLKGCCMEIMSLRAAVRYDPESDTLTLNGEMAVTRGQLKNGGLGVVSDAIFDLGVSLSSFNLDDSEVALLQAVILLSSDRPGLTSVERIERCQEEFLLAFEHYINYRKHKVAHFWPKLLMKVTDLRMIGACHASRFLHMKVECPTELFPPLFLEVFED

The nature of assay [10]: ATG_XTT_Cytotoxicity_XSP1: Cytotoxicity Assessment in the Attagene TRANS-FACTORIAL Multi-Species (XSP1) HepG2 Assay (AID 2283810). A digest of the protocol:
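XTT viability readout taken at 24 hours post-dosing in HepG2 liver cells co-treated with 3 nM 6-alpha-fluorotestosterone. Signal loss relative to DMSO controls reflects cytotoxicity.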

Each structure is given as a SMILES string. Where “and” joins values, the source holds several entries; their conditions need not be identical. Equal values may be shown once. Records with an inconclusive call do not appear. Calls of active or inactive are those of the source. How the source made its calls: active means hit-call score of the fitted dose curve at least 0.9, where 1 is the maximum; inconclusive means response in the unintended direction; inactive means score below 0.9.

Sequence of zebrafish Thyroid Hormone Receptor alpha (TRa), thraa (gene 30670) (Q98867 whole entry, looked up, the tested form may be a part): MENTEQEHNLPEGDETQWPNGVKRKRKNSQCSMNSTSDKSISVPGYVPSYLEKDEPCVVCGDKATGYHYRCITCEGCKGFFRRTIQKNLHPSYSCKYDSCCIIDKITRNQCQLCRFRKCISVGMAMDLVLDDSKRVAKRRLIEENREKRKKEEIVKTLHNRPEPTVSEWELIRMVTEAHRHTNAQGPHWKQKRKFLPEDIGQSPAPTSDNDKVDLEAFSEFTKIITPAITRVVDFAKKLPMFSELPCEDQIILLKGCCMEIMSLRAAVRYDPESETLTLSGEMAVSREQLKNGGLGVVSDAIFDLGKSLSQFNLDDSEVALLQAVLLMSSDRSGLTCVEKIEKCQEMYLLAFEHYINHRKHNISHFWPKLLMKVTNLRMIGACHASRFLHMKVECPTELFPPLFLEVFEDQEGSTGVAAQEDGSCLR
Sequence of Nuclear receptor subfamily 1 group I member 2 (Mus musculus) (O54915 whole entry, looked up, the tested form may be a part): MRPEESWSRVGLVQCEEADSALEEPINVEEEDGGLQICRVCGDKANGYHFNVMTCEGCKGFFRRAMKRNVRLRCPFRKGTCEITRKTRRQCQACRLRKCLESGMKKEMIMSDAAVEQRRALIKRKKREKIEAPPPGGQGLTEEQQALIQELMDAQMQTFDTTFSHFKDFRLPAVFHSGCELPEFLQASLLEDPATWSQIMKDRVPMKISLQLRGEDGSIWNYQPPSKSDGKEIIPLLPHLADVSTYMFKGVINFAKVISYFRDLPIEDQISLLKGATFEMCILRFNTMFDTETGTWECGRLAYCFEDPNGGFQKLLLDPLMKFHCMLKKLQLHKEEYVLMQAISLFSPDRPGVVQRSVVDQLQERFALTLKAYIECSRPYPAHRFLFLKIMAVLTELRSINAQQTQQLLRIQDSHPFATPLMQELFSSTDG
Sequence of human Thyroid hormone Receptor beta (TRb), THRB (gene 7068) (P10828 whole entry, looked up, the tested form may be a part): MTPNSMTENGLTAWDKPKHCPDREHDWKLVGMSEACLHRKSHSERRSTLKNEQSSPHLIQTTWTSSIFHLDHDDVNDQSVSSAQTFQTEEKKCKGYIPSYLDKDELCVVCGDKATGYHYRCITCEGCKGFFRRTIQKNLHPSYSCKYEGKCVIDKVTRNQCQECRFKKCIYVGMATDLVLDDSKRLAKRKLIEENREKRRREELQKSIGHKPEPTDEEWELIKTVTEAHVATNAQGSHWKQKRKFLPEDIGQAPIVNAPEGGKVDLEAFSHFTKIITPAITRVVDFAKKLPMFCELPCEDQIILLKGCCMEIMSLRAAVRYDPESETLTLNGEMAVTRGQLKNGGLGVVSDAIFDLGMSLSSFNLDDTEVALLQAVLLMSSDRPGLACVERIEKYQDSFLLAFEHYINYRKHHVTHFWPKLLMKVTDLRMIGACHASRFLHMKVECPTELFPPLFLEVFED
Sequence of mouse Peroxisome Proliferator-activated Receptor gamma (PPARg), Pparg (gene 19016) (P37238 whole entry, looked up, the tested form may be a part): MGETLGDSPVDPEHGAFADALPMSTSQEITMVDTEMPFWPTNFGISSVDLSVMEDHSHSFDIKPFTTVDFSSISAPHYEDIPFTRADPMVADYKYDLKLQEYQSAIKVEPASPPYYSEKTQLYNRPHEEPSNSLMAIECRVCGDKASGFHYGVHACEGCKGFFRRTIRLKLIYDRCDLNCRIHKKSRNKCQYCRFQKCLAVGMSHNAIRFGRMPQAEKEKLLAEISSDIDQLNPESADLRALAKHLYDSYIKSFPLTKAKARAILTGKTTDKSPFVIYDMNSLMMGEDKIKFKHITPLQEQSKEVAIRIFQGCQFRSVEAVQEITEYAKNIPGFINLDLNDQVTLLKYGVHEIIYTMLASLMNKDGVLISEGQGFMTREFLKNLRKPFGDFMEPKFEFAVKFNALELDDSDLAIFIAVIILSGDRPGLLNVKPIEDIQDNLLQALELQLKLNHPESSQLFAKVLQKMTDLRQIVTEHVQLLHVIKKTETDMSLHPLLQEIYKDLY

Take `CC(C)(C)c1ccc(O)cc1`: the molecule was called inactive in assay [1]. In addition, the AC50 (as a rule, the midpoint of the concentration-response curve, whichever way the signal moves) in assay [2] is 6.07 µM (active) and 4.64 µM (active).
Regarding `CCC(C)(C)c1ccc(O)cc1`, in assay [2], the AC50 is 4.29 µM (active) and 1.92 µM (active).
For `O=S(=O)(c1ccc(O)cc1)c1ccc(O)cc1`, the result in [1] was inactive. Moreover, the AC50 in assay [2] is 2.98 µM (active) and 2.14 µM (active).
Consider `CCCCc1ccc(O)cc1`, for which the molecule was called inactive in [1]. The AC50 in [2] is 2.42 µM (active) and 3.02 µM (active).
With `c1ccc2c(c1)Nc1ccccc1S2`, the result in assay [1] was inactive. Besides, the AC50 in [2] was 10.7 µM (active) and 6.48 µM (active).
On to `O=P(Oc1ccccc1)(Oc1ccccc1)Oc1ccccc1`, for which the concentration at half-maximal activity (AC50) in assay [3] was 8.08 µM (active); in assay [4], 6.18 µM (active); in [5], 0.367 µM (active); in assay [7] it was 25.4 µM (active). The outcome in assay [6], in assay [8], in [9], in assay [10] and in assay [1] was inactive.
